Compound activity deposited in PubChem BioAssay by National Center for Advancing Translational Sciences (NCATS).
IDH1 R132H inh = inhibitors of human mutant IDH1 R132H | 0.093% of 390,000 active | Potency, µM (doses to about 76.6 µM), for inactives: at the top dose activity change, negative = inhibition, hits mostly inhibitors | AID 602179 | IDH1-R132H enzyme, NADPH consumption, diaphorase/resazurin fluorescence; further: potency means the concentration at half of the fitted maximal effect; nearly all actives have a fitted effect of over 65% in size
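IDH1-R132H (0.5 ug/mL) preincubated 30 min with compound, then NADPH (0.016 mM) and alpha-KG (2 mM) added; 80 min at RT, pH 7.5. Remaining NADPH coupled via diaphorase/resazurin to fluorescence (540/590 nm); concentration-response curves normalized to no-enzyme control.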
PLK1 PBD inh = inhibitors of human PLK1 polo-box domain binding | P53350 | Plk1 PBD binding of FITC phosphopeptide, fluorescence polarization | Potency, µM, for inactives: max response, negative = inhibition, most hits filed as inhibitors | 2.8% of 360,000 active | AID 720504; further: potency means the concentration at half of the fitted maximal effect; series mostly up to about 57 µM; nearly all actives have a fitted effect of over 65% in size
Sfp inh = blocks B. subtilis Sfp PPTase activity; Q9F4F7; Biochemical Sfp PPTase activity, qHTS; Potency, µM, for the others: largest response in the series, negative = inhibition, most hits filed as inhibitors; 3.5% of 310,000 active;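 further: the enzyme is Sfp with the accession as filed and its product quenches rhodamine fluorescence; potency means the concentration at half of the fitted maximal effect; 0% = enzyme reaction without inhibitor and -100% = no enzyme wells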
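Fluorescence-quenching assay: 15 nM Sfp-PPTase preincubated 15 min at room temperature with compound, then 5 uM rhodamine-CoA and 12.5 uM BHQ-2-labelled YbbR peptide added. Fluorescence (ex 525/em 598 nm) read at start and after 30 min; difference gives rate.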
TrxR1 substrate = substrates of rat thioredoxin reductase 1 | O89049 | purified TrxR1 substrate turnover, NADPH consumption readout | Potency, µM (titrated, usually from 114 µM), without a hit: top-dose activity change, negative = substrate turnover | 0.01% of 390,000 active; further: potency means the concentration at half of the fitted maximal effect; nearly all actives have a fitted effect of over 50% in size
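Rat TrxR1, dispensed at 90 nM, was prereduced with 400 uM NADPH (final) for 5 min at ~22 deg C, then incubated with compound 15 min before 400 uM selenite. A first-read NADPH fluorescence drop versus no-compound background flagged substrates.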
VDR inh = inhibitors of human vitamin D receptor. P11473. VDR-SRC2-3 peptide fluorescence polarization, 2 h. Potency, µM, inactives show max response, negative = inhibition, actives largely listed as inhibitors. 0.93% of 400,000 active. AID 504847; further: potency means the concentration at half of the fitted maximal effect
Target sequence (P11473 whole entry, looked up): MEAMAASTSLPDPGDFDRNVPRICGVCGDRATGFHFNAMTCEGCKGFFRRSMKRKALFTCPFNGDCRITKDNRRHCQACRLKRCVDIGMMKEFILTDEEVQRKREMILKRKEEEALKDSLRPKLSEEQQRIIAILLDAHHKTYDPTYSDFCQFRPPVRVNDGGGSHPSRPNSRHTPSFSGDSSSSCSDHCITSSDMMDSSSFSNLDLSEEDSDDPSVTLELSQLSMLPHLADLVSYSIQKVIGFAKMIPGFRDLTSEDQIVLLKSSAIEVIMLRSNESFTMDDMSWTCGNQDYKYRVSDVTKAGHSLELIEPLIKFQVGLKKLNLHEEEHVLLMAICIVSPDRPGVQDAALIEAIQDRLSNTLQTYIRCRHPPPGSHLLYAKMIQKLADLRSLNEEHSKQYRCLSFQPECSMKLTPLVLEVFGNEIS
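Inhibition of the VDR/SRC2-3 peptide interaction is quantified by fluorescence polarization. Compounds (23 nl, pintool) incubate with the reagents for 2 hours at ambient room temperature.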
TrxR1 inh = inhibitors of rat thioredoxin reductase 1 | recombinant rTrxR1, NADPH fluorescence consumption, selenite substrate | Potency, µM (doses to about 114 µM), without a hit: at the top dose activity change, negative = inhibition, most hits filed as inhibitors | 1% of 390,000 active | AID 588453; further: potency means the concentration at half of the fitted maximal effect; nearly all actives have a fitted effect of over 65% in size
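Rat TrxR1 (90 nM in the dispensed reagent) was pre-reduced with 400 uM NADPH for 5 min at room temperature, then incubated with compound for 15 min. After 400 uM selenite was added, NADPH fluorescence (Ex 340/Em 450 nm) was followed for 8 min.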
Sfp inh conf = confirmation of Bacillus subtilis Sfp PPTase inhibitors. Sfp PPTase enzymatic assay, qHTS titration. 79% of 380 active. AID 2701. Potency, µM (titrated, usually from 114 µM), without a hit: at the highest dose activity change, negative = inhibition, actives largely listed as inhibitors. shares compounds with Sfp inh;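 further: potency means the concentration at half of the fitted maximal effect; plate controls were uninhibited Sfp reaction for no effect and no enzyme control for full effect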
Target sequence (Q9F4F7 whole entry, looked up): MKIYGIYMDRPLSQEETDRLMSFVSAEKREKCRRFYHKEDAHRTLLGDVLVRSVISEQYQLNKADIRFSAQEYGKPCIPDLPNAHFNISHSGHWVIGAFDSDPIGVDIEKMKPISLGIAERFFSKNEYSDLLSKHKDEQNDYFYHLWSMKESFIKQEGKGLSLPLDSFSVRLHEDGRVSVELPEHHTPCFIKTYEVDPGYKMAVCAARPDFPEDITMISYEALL
Sfp gel assay = Inhibits Bacillus subtilis Sfp phosphopantetheinyl transferase. shares compounds with Sfp inh. Potency, µM, hits mostly inhibitors. AID 2707. purified Sfp, gel-based phosphopantetheinylation read-out. 20% of 210 active;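 active means potency below 100 µM; inconclusive means dose-dependent response but potency above 100 µM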;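 further: band intensities scaled against SCH202676 control wells before curve fitting; potency is an IC50 for inhibitors of Sfp transfer activity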
Starred values were filed as active, the others as inactive; i = inactive; ? = inconclusive; . = not tested or not shown; ! = repeats disagree; [ ] = another dose, or the depositor's remark. Shown are actives, neighbours in structure and some others; about 5.2% of the full set was active somewhere. Unless noted, the call rests on the fitted dose curve; in most records, active means well fitted curve in the direction sought with a large enough effect; inconclusive means small, poorly fitted or top-dose-only effect, or another doubt; inactive means no such curve, though single readings can be large; an effect the other way counts as inactive or inconclusive. Unless noted, on the % scale 0 is the no-effect control and ±100 the full control effect.

SMILES	IDH1 R132H inh	PLK1 PBD inh	Sfp inh	TrxR1 substrate	VDR inh	TrxR1 inh	others
CCOC(=O)NNc1nncc2ccccc12	5%	-1%	35µM*!	3%	11%	29%	Sfp inh conf=10%[53.7 µM];Sfp gel assay=?
FC(F)(F)c1cccc(NC(=S)NCc2ccccn2)c1	7%	-9%	-7%	-6%	2%	-12%
COCC(=O)N1CCC[C@@]2(CCN(c3ncccn3)C2)C1	.	.	2%	.	11%	.
Cc1nc2c(c(C)c1CCC(=O)NCc1ccc(Cl)cc1)c(=O)n(C)c(=O)n2C	9%	.	.	8%	-6%	26%
CN(C)C=Nc1ccccc1C1C=NNC1=O (stereo not drawn)	.	.	18µM*	.	.	.	Sfp inh conf=9%
Cc1ccccc1OCC(=O)NCC(=O)OCC(=O)c1ccc(-c2ccccc2)cc1	.	.	.	-6%	-19%	-15%
Cc1ccc(-c2cc(C(=O)NCc3ccco3)c3ccccc3n2)s1	-4%	-27%	2.8µM*	111%[57.1 µM]	?	?	Sfp inh conf=47µM*;Sfp gel assay=?
CCc1ccc(CNc2ccc(O)cc2)cc1	18%	30µM*	11µM*	-11%[57.1 µM]	22µM*	?	Sfp inh conf=37µM*;Sfp gel assay=i
N=c1c2c3c(sc2ncn1Cc1ccco1)CCCCC3	1%	2%	13µM*	-3%	-18%	2%	Sfp inh conf=-7%;Sfp gel assay=i
CC(=O)c1c(C)[nH]c(C(=O)Nc2ccc(F)c(F)c2F)c1C	0%	-10%	22%	1%	15%	20%
Cc1cccc(OCCOCCn2c(-c3ccc(Cl)cc3)nc3ccccc3c2=O)c1C	-7%	.	.	-1%	-20%	-7%
CCCS(=O)(=O)N1CCN(Cc2ccccc2C(F)(F)F)CC1	1%	-1%	50µM*	-7%	-2%	3%
Cc1cccc(CSC2=NCCN2S(=O)(=O)c2ccc(F)cc2)c1	8%	-3%	1%	-13%	-5%	-8%
O=C(Nc1nccs1)[C@@H]1CC=C[C@@H]2CCN(C3CC3)C(=O)[C@@H]21	.	.	.	-6%	.	7%
O=C(COC(=O)c1cc(S(=O)(=O)N2CCOCC2)ccc1F)Nc1cc([N+](=O)[O-])ccc1F	1%	0%	.	0%	-8%	7%
CCOC(=O)c1c(C)[nH]c(C)c1S(=O)(=O)N1CCCC(C(=O)NCc2ccc(Cl)cc2)C1 (stereo not drawn)	0%	.	.	-2%[57.1 µM]	5%	1%[57.1 µM]
Cc1cc(F)ccc1NCc1ccccc1[N+](=O)[O-]	2%	-1%	2.8µM*	-5%[57.1 µM]	-8%	-7%[57.1 µM]	Sfp inh conf=47µM*;Sfp gel assay=i
COc1ccc(C=C2c3ccccc3C(=O)c3ccccc32)c(OC)c1	.	.	-5%	.	.	.
COc1cc(OC)c(NC(=O)c2oc3ccc4c(c3c2C)C(=O)CC(C)(C)O4)cc1Cl	9%	.	.	1%	2%	16%
Nc1ccc2c(c1)C(=O)c1ccccc1-2	8%	-18%	.	0%	7%	20%
COc1cccc(NC(=O)Nc2cccs2)c1	11%	-17%	11µM*	2%	-2%	-9%	Sfp inh conf=30µM*;Sfp gel assay=i
CC(C)C(C)NC(=O)CSc1nc2scc(-c3ccco3)c2c(=O)n1-c1ccccc1 (stereo not drawn)	-5%	-10%	4.5µM*	7%[57.1 µM]	-17%	-64%	Sfp inh conf=30µM*;Sfp gel assay=?
CC(C)OC(=O)c1c(NC(=O)CCC(=O)O)sc2c1CCCCC2	5%	-11%	4%	-6%[11.4 µM]	-25%	-15%
NS(=O)(=O)c1ccc(NC(=S)NCCc2ccccc2)cc1	0%	6.7µM*	7.9µM*	-7%	-19%	-32%
CN(C)S(=O)(=O)c1ccc(C(=O)NC(=O)CSc2ccccc2)cc1	2%	-26%	-8%	13%[57.1 µM]	-9%	19%
SMILES	IDH1 R132H inh	PLK1 PBD inh	Sfp inh	TrxR1 substrate	VDR inh	TrxR1 inh	others
COC(=O)c1cn(Cc2cc(OC)ccc2OC)cc(F)c1=O	1%	-3%	7%	9%[57.1 µM]	-5%	10%[57.1 µM]
CC(C)NC(=O)CCCN1C(=O)CCn2nc(-c3cccn3C)cc21	-8%	.	.	-1%[57.1 µM]	3%	14%[57.1 µM]
CC(C)(C(=O)N1CCC1(C)C(=O)NS(=O)(=O)c1ccccc1Cl)c1ccccc1 (stereo not drawn)	.	-3%	.	.	.	.
O=C(c1ccco1)N1CCCN(C(=O)c2ccco2)CC1	7%	19µM*	5%	5%	?	1%
Cc1ccc(C2CC(=O)NC(SCc3ccccc3)=C2C#N)o1 (stereo not drawn)	-1%	-26%	?	5%[57.1 µM]	25%	-25%[57.1 µM]
O=C(N/C(=C/c1ccc(Br)cc1)C(=O)N1CCOCC1)c1ccco1	8%	-2%	14%	-6%	6%	-11%
CN(CCCN1c2ccccc2CCc2ccccc21)CC(=O)c1ccc(Cl)cc1	.	.	50µM*	.	40µM*	.	Sfp inh conf=37µM*;Sfp gel assay=i
CCOc1ccc2[nH]c(=O)c(C(c3nnnn3Cc3ccco3)N3CCC(C)CC3)cc2c1 (stereo not drawn)	-23%	?	3.5µM*	18%	-8%	?	Sfp inh conf=8.3µM*
COC(=O)c1ccccc1NC(=S)NC(=O)CC(C)C	4%	-13%	12%	1%	10%	?
Cc1ccc(-c2nc(CS(=O)CC(=O)N3CCN(c4ccccc4)CC3)c(C)o2)cc1 (stereo not drawn)	3%	-17%	0%	-1%	2%	-9%
CCOC(=O)C1=CN(Cc2cccc(Br)c2)S(=O)(=O)N(CC)C1C (stereo not drawn)	15%	-4%	.	6%	-4%	26%
CCOC(=O)c1nc(NCc2ccccc2)sc1C	1%	6.7µM*	8.9µM*	1%[57.1 µM]	71µM*	-13%[57.1 µM]	Sfp inh conf=8.3µM*
CC(Oc1ccc(Br)cc1)C(=O)Nc1nc(-c2ccccn2)cs1 (stereo not drawn)	-1%	0%	40µM*	-11%	?	14%[57.1 µM]
COc1ccc([C@@H]2CC=C(C(=O)O)[C@H](c3ccc(Br)cc3)N2S(=O)(=O)c2ccccc2C)cc1	1%	-27%	.	0%	1%	3%
CCOC(=O)Nc1cccnc1Sc1ccc(Cl)cc1	0%	-26%	.	2%	-3%	5%
Cn1nnnc1Sc1ncnc2scc(Br)c12	.	.	.	5%	-29%	5.6µM*
CCN(CC)[C@@H](C)CN1c2ccccc2Sc2ccccc21	.	.	11%	.	-8%	.
CCOc1ccc(OCC)c(NC(=O)CN2CCN(c3cc(C)ccc3C)CC2)c1	4%	-4%	5.6µM*	7%	-2%	26%	Sfp inh conf=-12%;Sfp gel assay=i
COc1cc(C(=S)N2CCN(c3cccc(Cl)c3)CC2)ccc1O	0%	4.7µM*	10µM*	-7%	40µM*	-21%
O=C(O)C(O)c1ccco1 (stereo not drawn)	6%	27µM*	45µM*	-3%	-14%	-5%	Sfp inh conf=?;Sfp gel assay=i
CC1CN(C(=O)CSc2cn(CC(=O)N3CCOCC3)c3ccccc23)CC(C)O1 (stereo not drawn)	0%	-15%	13%	4%	1%	22%
